The record followed here is the supplement of paper PMC7724964.

What all share (assay): phage ELISA signal ratio (GST-PRM binding over GST background); higher = stronger binding of peptide-phage to the PRM
The target in experiment [1] is PLEK2 238-353 PH (domain begin residue: 238, domain end residue: 353). An outline of the steps: (§1)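 Five rounds of selection were carried out against human peptide recognition domains fused to the C-terminus of glutathione S-transferase (GST) and expressed in 96-well plates. The M13 phage library presented randomized hexadecapeptides, cysteine-free and glycine-flanked, on the gene-8 major coat protein. For each value, the phage ELISA signal on the GST-domain fusion was divided by the signal on GST alone.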

Experiment [2] addresses PHF19 190-255 PHD (domain begin residue: 190, domain end residue: 255), Q5T6S3. An outline of the steps: as §1
The target in experiment [3] is PLEK2 123-229 DEP (domain begin residue: 123, domain end residue: 229). A digest of the protocol: as §1
Experiment [4] addresses T1, PDCD6IP 3-392 BRO1 (domain begin residue: 3, domain end residue: 392), Q8WUM4.
T1 chain: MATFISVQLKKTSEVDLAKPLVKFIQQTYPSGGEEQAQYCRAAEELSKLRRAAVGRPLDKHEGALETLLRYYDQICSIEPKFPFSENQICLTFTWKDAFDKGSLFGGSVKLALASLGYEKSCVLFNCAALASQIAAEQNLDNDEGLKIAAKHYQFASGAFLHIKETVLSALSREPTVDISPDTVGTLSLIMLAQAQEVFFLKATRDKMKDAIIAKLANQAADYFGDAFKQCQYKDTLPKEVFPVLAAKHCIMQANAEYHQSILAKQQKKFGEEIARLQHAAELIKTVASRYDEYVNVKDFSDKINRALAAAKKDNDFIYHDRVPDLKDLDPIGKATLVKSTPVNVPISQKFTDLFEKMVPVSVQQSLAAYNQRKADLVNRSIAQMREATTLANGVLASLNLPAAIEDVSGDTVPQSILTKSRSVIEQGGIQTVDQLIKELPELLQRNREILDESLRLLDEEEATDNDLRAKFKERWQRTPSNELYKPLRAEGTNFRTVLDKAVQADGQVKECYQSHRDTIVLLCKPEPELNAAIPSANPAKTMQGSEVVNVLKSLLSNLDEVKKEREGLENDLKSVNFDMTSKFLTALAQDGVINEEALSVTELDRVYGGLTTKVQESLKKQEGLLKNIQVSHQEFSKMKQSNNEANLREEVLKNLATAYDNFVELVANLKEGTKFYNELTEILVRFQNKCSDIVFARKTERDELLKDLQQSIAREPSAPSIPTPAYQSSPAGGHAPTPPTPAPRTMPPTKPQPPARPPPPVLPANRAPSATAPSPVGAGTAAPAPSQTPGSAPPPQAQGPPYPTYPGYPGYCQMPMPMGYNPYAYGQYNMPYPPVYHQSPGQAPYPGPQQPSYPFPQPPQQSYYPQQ
An outline of the steps:
as §1

In experiment [5] the target is T2, PPARG 233-505 Hormone_recep (domain begin residue: 233, domain end residue: 505), P37231.
T2 chain: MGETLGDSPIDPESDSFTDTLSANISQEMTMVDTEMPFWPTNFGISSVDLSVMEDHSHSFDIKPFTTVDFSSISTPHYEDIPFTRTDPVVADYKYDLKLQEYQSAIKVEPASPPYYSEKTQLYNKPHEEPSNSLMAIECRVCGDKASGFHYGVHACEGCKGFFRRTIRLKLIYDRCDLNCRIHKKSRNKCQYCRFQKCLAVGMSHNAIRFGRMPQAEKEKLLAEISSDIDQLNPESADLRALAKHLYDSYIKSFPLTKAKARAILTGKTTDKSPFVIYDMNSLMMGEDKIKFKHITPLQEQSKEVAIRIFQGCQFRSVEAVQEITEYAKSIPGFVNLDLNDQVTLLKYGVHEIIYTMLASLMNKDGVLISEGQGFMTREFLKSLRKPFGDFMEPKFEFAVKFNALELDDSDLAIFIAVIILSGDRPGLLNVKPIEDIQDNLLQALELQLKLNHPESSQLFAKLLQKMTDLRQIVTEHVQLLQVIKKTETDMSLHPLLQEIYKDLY
A digest of the protocol: as §1

For experiment [6], the target named is PDCD6 23-191 EF-hand_5+EF-hand_7 (domain begin residue: 23, domain end residue: 191), O75340. A digest of the protocol: as §1
Sequence of PDCD6 23-191 EF-hand_5+EF-hand_7 (domain begin residue: 23, domain end residue: 191), O75340 (O75340 whole entry): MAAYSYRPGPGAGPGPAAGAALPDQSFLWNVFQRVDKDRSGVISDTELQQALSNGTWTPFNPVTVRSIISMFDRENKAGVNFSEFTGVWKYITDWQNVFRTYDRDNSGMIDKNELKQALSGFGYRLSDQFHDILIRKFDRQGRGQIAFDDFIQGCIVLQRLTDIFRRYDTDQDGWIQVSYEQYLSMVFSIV
For experiment [7], the target named is PIKFYVE 347-450 DEP (domain begin residue: 347, domain end residue: 450), Q9Y2I7. A digest of the protocol:
as §1

In experiment [8] the target is T3, PLEK 120-231 DEP (domain begin residue: 120, domain end residue: 231), P08567.
T3 chain: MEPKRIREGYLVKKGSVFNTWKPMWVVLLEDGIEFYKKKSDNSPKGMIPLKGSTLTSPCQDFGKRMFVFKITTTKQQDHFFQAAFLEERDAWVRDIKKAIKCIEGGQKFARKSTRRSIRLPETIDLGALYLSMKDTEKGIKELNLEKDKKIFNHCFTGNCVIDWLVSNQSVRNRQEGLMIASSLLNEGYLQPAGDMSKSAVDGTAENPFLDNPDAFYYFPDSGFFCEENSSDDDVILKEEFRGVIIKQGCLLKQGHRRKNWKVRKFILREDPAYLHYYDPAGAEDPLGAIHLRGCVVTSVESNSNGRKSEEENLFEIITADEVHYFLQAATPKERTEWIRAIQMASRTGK
An outline of the steps:
as §1

Sequence of PIKFYVE 347-450 DEP (domain begin residue: 347, domain end residue: 450), Q9Y2I7 (Q9Y2I7 whole entry): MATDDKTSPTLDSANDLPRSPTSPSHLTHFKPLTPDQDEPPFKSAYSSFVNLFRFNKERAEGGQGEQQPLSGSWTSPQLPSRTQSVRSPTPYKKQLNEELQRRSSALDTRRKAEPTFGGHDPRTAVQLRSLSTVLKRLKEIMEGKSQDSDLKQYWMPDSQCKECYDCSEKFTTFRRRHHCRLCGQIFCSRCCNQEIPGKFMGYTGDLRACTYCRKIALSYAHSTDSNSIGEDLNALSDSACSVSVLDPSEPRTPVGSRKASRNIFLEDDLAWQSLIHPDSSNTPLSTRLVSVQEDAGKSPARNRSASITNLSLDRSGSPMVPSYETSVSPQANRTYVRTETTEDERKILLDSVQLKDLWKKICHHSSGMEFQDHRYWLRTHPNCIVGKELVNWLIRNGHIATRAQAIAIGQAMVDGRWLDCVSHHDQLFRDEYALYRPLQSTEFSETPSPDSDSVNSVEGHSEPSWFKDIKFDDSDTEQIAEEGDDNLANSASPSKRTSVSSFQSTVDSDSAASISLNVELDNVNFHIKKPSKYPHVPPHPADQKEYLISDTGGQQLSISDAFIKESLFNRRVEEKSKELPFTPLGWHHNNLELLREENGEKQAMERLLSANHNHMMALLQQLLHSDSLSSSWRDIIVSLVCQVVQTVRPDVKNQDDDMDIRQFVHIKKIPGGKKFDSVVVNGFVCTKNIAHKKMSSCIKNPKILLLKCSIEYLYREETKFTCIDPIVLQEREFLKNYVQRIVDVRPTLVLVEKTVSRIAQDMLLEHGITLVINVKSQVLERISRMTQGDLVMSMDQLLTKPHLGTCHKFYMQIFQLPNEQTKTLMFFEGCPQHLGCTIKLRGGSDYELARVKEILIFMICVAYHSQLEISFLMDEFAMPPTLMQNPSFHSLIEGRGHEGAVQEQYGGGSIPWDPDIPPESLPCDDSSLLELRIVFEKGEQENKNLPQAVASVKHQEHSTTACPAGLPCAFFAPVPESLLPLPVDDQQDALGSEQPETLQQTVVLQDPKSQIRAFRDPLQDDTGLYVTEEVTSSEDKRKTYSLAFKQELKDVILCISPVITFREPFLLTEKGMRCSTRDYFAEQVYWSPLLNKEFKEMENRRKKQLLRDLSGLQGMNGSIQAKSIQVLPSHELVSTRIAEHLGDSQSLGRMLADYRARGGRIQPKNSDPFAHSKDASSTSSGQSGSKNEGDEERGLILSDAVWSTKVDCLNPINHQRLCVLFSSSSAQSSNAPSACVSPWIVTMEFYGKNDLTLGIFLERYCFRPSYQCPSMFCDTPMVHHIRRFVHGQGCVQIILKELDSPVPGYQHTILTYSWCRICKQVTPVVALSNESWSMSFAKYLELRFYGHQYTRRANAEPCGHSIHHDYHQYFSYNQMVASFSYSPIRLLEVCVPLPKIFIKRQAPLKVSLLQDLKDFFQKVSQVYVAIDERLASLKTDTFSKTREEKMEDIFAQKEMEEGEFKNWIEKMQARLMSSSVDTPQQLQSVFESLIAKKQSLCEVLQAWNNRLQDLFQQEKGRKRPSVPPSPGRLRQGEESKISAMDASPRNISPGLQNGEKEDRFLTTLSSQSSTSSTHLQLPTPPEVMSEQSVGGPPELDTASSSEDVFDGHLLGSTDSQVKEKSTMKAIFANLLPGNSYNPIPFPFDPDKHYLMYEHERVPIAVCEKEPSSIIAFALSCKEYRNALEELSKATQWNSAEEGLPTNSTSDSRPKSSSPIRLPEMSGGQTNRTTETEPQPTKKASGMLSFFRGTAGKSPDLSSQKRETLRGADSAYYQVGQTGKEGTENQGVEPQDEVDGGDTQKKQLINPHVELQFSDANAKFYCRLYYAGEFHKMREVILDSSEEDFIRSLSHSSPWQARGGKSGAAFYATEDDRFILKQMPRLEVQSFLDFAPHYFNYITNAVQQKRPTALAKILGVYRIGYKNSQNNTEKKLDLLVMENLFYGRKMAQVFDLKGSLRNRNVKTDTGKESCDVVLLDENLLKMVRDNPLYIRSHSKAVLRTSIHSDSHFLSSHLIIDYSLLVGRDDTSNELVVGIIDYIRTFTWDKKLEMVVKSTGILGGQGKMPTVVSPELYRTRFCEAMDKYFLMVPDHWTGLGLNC

B1: unnamed (peptide)
chain: DHWDAFYTWQKQNYLD
B1: the “phage ELISA signal ratio” value in experiment [1] amounted to 36.8.

B2: unnamed (peptide)
chain: MEAPHWVWPPDGYALR
On to B2, for which the “phage ELISA signal ratio” value in experiment [2] turned out to be 6.23.

B3: unnamed (peptide)
chain: WNWENVWWLDQTHPLW
On to B3, for which the “phage ELISA signal ratio” value in experiment [3] was found to be 10.1.

B4: unnamed (peptide)
chain: WDYMSEEESIRYLIEW
As to B4, the “phage ELISA signal ratio” value in experiment [4] worked out at 27.3.

B5: unnamed (peptide)
chain: WNWENVWGLDQTHPLW
As to B5, the “phage ELISA signal ratio” value in experiment [3] is 3.15.

B6: unnamed (peptide)
chain: GPEMWNLHWQDWYNEV
As for B6, the “phage ELISA signal ratio” value in experiment [1] came out at 28.3.

B7: unnamed (peptide)
chain: FDAYWQDLYMMDLDSF
For B7, the “phage ELISA signal ratio” value in experiment [4] was 19.8.

B8: unnamed (peptide)
chain: AEEHSMSLMSLLLAPS
Take B8: in experiment [5], the “phage ELISA signal ratio” value is 5.77.

B9: unnamed (peptide)
chain: WADWVFQENEKWDLFV
In the case of B9, the “phage ELISA signal ratio” value in experiment [6] is 29.1.

B10: unnamed (peptide)
chain: YPYGWQQWVWESEQVQ
For B10, the “phage ELISA signal ratio” value in experiment [6] was found to be 27.1.

B11: unnamed (peptide)
chain: ASGEHAVGWQDWVWIS
B11: the “phage ELISA signal ratio” value in experiment [6] is 31.1.

B12: unnamed (peptide)
chain: MNEHWTEWYWQSQNFV
For B12, the “phage ELISA signal ratio” value in experiment [1] is 20.4.

B13: unnamed (peptide)
chain: YGWDWEFLEGLQYGKV
As to B13, the “phage ELISA signal ratio” value in experiment [6] is 32.4.

B14: unnamed (peptide)
chain: QDLESWWWSEHLSNIM
With B14, in experiment [5], the “phage ELISA signal ratio” value turned out to be 14.3.

B15: unnamed (peptide)
chain: YALPYEWMWMTDLIQE
As to B15, the “phage ELISA signal ratio” value in experiment [7] stood at 3.03.

B16: unnamed (peptide)
chain: YPEFAHYGFADWIYAS
B16: in experiment [6], the “phage ELISA signal ratio” value amounted to 30.4.

B17: unnamed (peptide)
chain: MHSELNWWEAMQWDSW
In the case of B17, the “phage ELISA signal ratio” value in experiment [1] turned out to be 4.7.

B18: unnamed (peptide)
chain: EPLNYGWEGWLLDGWS
In the case of B18, the “phage ELISA signal ratio” value in experiment [6] is 28.8.

B19: unnamed (peptide)
chain: DVAWHVPWEQYFEQET
For B19, the “phage ELISA signal ratio” value in experiment [4] worked out at 16.8.

B20: unnamed (peptide)
chain: VPVYGWDPGLWDGHAL
For the molecule B20, in experiment [6], the “phage ELISA signal ratio” value stood at 35.1.

B21: unnamed (peptide)
chain: VEQFPYGWADWVHEIV
As for B21, in experiment [6], the “phage ELISA signal ratio” value came out at 31.3.

B22: unnamed (peptide)
chain: VSYGWAHWTMEQGEDA
Regarding B22, the “phage ELISA signal ratio” value in experiment [6] stood at 28.1.

B23: unnamed (peptide)
chain: LQTYDWWADVMDHVLN
As for B23, in experiment [8], the “phage ELISA signal ratio” value is 4.42.

B24: unnamed (peptide)
chain: FDQLMHEAYTQWQSQQ
On to B24, for which, in experiment [8], the “phage ELISA signal ratio” value worked out at 31.5.

B25: unnamed (peptide)
chain: MSGITDWWENPAYWSW
B25: the “phage ELISA signal ratio” value in experiment [1] is 3.86.

B26: unnamed (peptide)
chain: FQEVTMYGWRPEYLSD
For B26, the “phage ELISA signal ratio” value in experiment [6] stood at 27.7.

B27: unnamed (peptide)
chain: ADYPFEVWQAWVFEEV
With B27, the “phage ELISA signal ratio” value in experiment [6] is 36.3.

B28: unnamed (peptide)
chain: QTDYAYGFYPFIEQHF
In the case of B28, the “phage ELISA signal ratio” value in experiment [6] was determined as 32.3.

B29: unnamed (peptide)
chain: EFEMDFWEMWNAWLSQ
For B29, the “phage ELISA signal ratio” value in experiment [3] was 14.9.

B30: unnamed (peptide)
chain: DGKHWADFYSAFPMLA
With B30, the “phage ELISA signal ratio” value in experiment [1] amounted to 31.8.

B31: unnamed (peptide)
chain: KLEMYQGTIPYGNYWP
Regarding B31, the “phage ELISA signal ratio” value in experiment [2] was found to be 6.64.

B32: unnamed (peptide)
chain: LQVEYGWAEWTWIGAD
Regarding B32, the “phage ELISA signal ratio” value in experiment [6] came to 27.2.

B33: unnamed (peptide)
chain: WEDWTYWNDHLHLSPE
Regarding B33, the “phage ELISA signal ratio” value in experiment [1] was determined as 8.15.

B34: unnamed (peptide)
chain: MNHAQIQSPLLWSLLW
Take B34: in experiment [5], the “phage ELISA signal ratio” value was 11.6.

B35: unnamed (peptide)
chain: RPDIMERLQQLMVWHG
As for B35, the “phage ELISA signal ratio” value in experiment [8] is 4.13.

B36: unnamed (peptide)
chain: WVEYGWQDWVTKFDQQ
As for B36, the “phage ELISA signal ratio” value in experiment [6] worked out at 27.1.

B37: unnamed (peptide)
chain: DINVTSDMNQHWMQWS
Regarding B37, the “phage ELISA signal ratio” value in experiment [1] was 33.1.

B38: unnamed (peptide)
chain: DQVLKWNEHWHEWLQA
Turning to B38, the “phage ELISA signal ratio” value in experiment [1] was 26.3.

B39: unnamed (peptide)
chain: DFNAHWLEWHAQHVAL
On to B39, for which the “phage ELISA signal ratio” value in experiment [1] turned out to be 28.5.

B40: unnamed (peptide)
chain: YGWDPFLENISWSWQA
Consider B40, for which, in experiment [6], the “phage ELISA signal ratio” value came to 33.4.

B41: unnamed (peptide)
chain: AAQYGWQDWVMVPESM
B41: the “phage ELISA signal ratio” value in experiment [6] was found to be 32.8.

B42: unnamed (peptide)
chain: PDFWWQQQMADIMQWR
Turning to B42, the “phage ELISA signal ratio” value in experiment [3] was 21.4.

B43: unnamed (peptide)
chain: TLTATDWWEEWNWGEN
Take B43: in experiment [1], the “phage ELISA signal ratio” value is 20.9.

B44: unnamed (peptide)
chain: QNGTPMPGWAPWVLEV
With B44, in experiment [6], the “phage ELISA signal ratio” value is 34.1.

B45: unnamed (peptide)
chain: SIKHWEQFYASQPPQI
As for B45, the “phage ELISA signal ratio” value in experiment [1] was determined as 16.2.

B46: unnamed (peptide)
chain: WFDEGMWEVINQYNSL
As to B46, in experiment [8], the “phage ELISA signal ratio” value worked out at 21.9.

B47: unnamed (peptide)
chain: TPGDLIDFSTLTFYYV
Turning to B47, in experiment [2], the “phage ELISA signal ratio” value came to 7.11.

B48: unnamed (peptide)
chain: EIEPWWWDPHHENWAM
Turning to B48, the “phage ELISA signal ratio” value in experiment [3] is 7.12.

B49: unnamed (peptide)
chain: QNDGMDKAWVFWHEPT
As to B49, in experiment [1], the “phage ELISA signal ratio” value amounted to 20.8.

B50: unnamed (peptide)
chain: DSHYGWAEWVLQGPVA
B50: the “phage ELISA signal ratio” value in experiment [6] came out at 35.1.

B51: unnamed (peptide)
chain: YLTWWYDPDHPDWATV
As for B51, in experiment [3], the “phage ELISA signal ratio” value stood at 6.35.

B52: unnamed (peptide)
chain: EDVELLNKHWYDWAQV
As to B52, in experiment [1], the “phage ELISA signal ratio” value was 25.

B53: unnamed (peptide)
chain: WEEDFWTGLHFLNNAE
As for B53, the “phage ELISA signal ratio” value in experiment [4] is 25.5.

B54: unnamed (peptide)
chain: EEMQQLGPFYGWQDWV
Consider B54, for which the “phage ELISA signal ratio” value in experiment [6] came out at 30.5.

B55: unnamed (peptide)
chain: LNDHWVAWHLMKNEIQ
With B55, the “phage ELISA signal ratio” value in experiment [1] came out at 14.3.

B56: unnamed (peptide)
chain: DIPPESYGWAPWVWQV
Turning to B56, the “phage ELISA signal ratio” value in experiment [6] came out at 35.3.

B57: unnamed (peptide)
chain: IVALESPYGWQDWVTT
B57: the “phage ELISA signal ratio” value in experiment [6] was found to be 28.1.
